From PubChem
eIF4H inh: human eIF4H binding inhibitors, primary screen, translation initiation inhibitor project, biochemical, uHTS, fluorescence polarization. eIF4H fluorescence polarization binding assay. inhibition, % at 35 µM. 290,000 tested, 0.94% active;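 further: calls also rest on retests at 20 µM and on dose response follow-up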
eIF4E 4G PPI: eIF4E–eIF4G protein interaction inhibitors, primary screen, biochemical, uHTS, TR-FRET, eIF4GI fragment | 220,000 tested, 0.37% active | Eukaryotic translation initiation factor 4E (Mus musculus) + Eukaryotic translation … | TR-FRET eIF4E-eIF4GI(517-606) binding, 2 h | inhibition, % at 21.7 µM;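 active means inhibition above about 30%, limit read from the data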;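 further: 0% = full FRET control wells and 100% = background wells lacking eIF4GI fragment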
MLLE-PAM2 inh: inhibitors of PABP1 MLLE–PAM2 peptide binding, primary screen, biochemical, fluorescence polarization, FITC-PAM2, GST-MLLE; Polyadenylate-binding protein 1 (Homo sapiens), P11940; inhibition, % at 20 µM; 360,000 tested, 0.36% active; AID 588489, 2011; in the data active means inhibition above about 35%, passing the limit was not always enough;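 further: plate controls were DMSO wells with GST-MLLE for no effect and wells lacking GST-MLLE protein for full effect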
14-3-3 Bad PPI: inhibitors of 14-3-3 zeta/Bad binding, primary screen, biochemical, TR-FRET, bovine 14-3-3 zeta; 220,000 tested, 0.71% active; inhibition, % at 21.7 µM; TR-FRET 14-3-3zeta/Dy647-pBad peptide displacement, 1 h; 14-3-3 protein zeta/delta (Bos taurus), P63103;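 active means inhibition above about 70%, limit read from the data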;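 further: 0% = full 14-3-3 plus peptide FRET controls and 100% = background without 14-3-3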
Target sequence (P63103 whole entry, looked up): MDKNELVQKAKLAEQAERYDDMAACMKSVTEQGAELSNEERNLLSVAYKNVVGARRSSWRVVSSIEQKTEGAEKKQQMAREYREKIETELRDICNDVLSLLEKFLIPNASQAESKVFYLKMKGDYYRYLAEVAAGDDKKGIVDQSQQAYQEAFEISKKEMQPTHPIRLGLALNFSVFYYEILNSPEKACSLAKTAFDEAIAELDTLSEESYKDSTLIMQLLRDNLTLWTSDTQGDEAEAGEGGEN
PABP FP inh: PABP poly(A) RNA binding inhibitors, primary screen, biochemical, fluorescence polarization, uHTS | Polyadenylate-binding protein 1 (Homo sapiens), P11940 | 290,000 tested, 1% active | calls only at 35 µM;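 further: calls also rest on retests at 20 µM and on dose response follow-up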
The depositor's hits bear a star; i = inactive; ? = inconclusive; · = no result given; + = active, no number; [ ] = another dose, or the depositor's remark. Sampled rows, rich in hits. Any-hit rate of the full collection: about 1.9%. Unless noted, how the calls were made is not given here.

SMILES	eIF4H inh	eIF4E 4G PPI	MLLE-PAM2 inh	14-3-3 Bad PPI	PABP FP inh
CS(=O)(=O)Nc1ccc(C2=NN(S(=O)(=O)c3ccc(F)cc3)C(c3ccco3)C2)cc1 (centres undefined)	+	2	-30	6	i
OC1CCN(Cc2cccc(Oc3ccccc3)c2)CC1	10	-3	-2	-12	i
C#CCOCCOCCOCCNc1nc(N2CCN(C(=O)[C@H](C)n3cc(CCCN=C(N)N)nn3)CC2)nc(N2CCN(C(=O)[C@H](Cc3ccc(O)cc3)n3cc(CCO)nn3)CC2)n1	5	-4	·	78*	i
O=C1CC(C(=O)N2CCN(c3ccccn3)CC2)CN1Cc1ccccc1Cl (centres undefined)	·	·	2	·	·
O=C(O)c1ccc2c(c1)CCC2	3.3*	-3	5	-1	+
Cc1ccccc1Nc1nc(N)[nH]c(=O)c1N=O	·	·	45*	·	·
CN(C)CCc1cc2c(c3c1ccc1ccccc13)OCO2	-9	·	11	·	i
O=C(c1cc(=O)c2ccccc2o1)N(Cc1ccccc1)C1CCS(=O)(=O)C1 (centres undefined)	-3	·	8	·	i
COC(=O)c1nn(-c2ccc(OC)cc2)c(=O)cc1NN	+	-1	-11	-20	i
Cc1ccc(N2CCN(C(=O)c3cc(-c4ccc(F)cc4)[nH]c3C)CC2C)cc1 (centres undefined)	?	·	-14	·	+
O=C(CCc1nnc2n(Cc3ccc(F)cc3)c(=O)c3ccccc3n12)N1CCN(c2ccccn2)CC1	-4	·	-15	·	i
c1ccc2c(c1)oc1c(Nc3ccc(CN4CCOCC4)cc3)ncnc12	-13	-6	-6	79*	i
C=CCNCCCCOc1c(Cl)cc(C)cc1Br	-13	-1	-4	27	i
CCN(CC)S(=O)(=O)c1ccc(C)c(NC(=S)Nc2cccc(S(=O)(=O)N3CCCCCC3)c2)c1	-5	-1	37*	-25	i
CCC(=Nc1ccc(N)cc1)C1=C(O)C(C(=O)OC)C(C)(C)CC1=O (centres undefined)	103*	-16	17	0	+
CCOC(=O)N1CCC(=NNc2ccc(S(N)(=O)=O)cc2[N+](=O)[O-])CC1	-2	1	-3	-14	i
CCc1nnc(NS(=O)(=O)c2ccc(NC(=S)NC(=O)/C=C/c3ccccc3)cc2)s1	8	2	20	9	i
Cc1csc(SC(C)C(=O)NCC2CCCO2)n1 (centres undefined)	·	·	28	·	·
O=C(CSc1nnc(-c2cccnc2)o1)Nc1ccccc1Br	-9	·	9	·	i
CNc1c(NS(=O)(=O)c2ccc(C3CCCCC3)cc2)c(=O)oc2ccccc12	-2	·	4	·	i
Cc1ccc(NC(=O)CS(=O)CC(=O)NC23CC4CC(CC(C4)C2)C3)cc1 (centres undefined)	-6	·	-5	·	i
COc1ccc(C(=O)NCN2CCN(c3ccccc3)CC2)cc1OC	·	·	-6	·	·
CCOCCn1c(CN2CCN(C)CC2)nc2c1c(=O)n(C)c(=O)n2C	-2	90*	-14	-4	i
C=CCN(CC=C)C(=S)NC(=O)c1ccc(OC)c(Br)c1	3	-5	44*	-11	i
CCN1C(=NCCc2ccccn2)N[C@@H](c2cccc(F)c2)C(C(=O)OC)=C1C	·	·	-75	·	·
SMILES	eIF4H inh	eIF4E 4G PPI	MLLE-PAM2 inh	14-3-3 Bad PPI	PABP FP inh
CN(C)c1ccc2c(c1)Sc1cc(N(C)C)ccc1N2C(=O)c1ccccc1	-1	3	-14	-12	i
CCOc1cc(CN2CCN(c3cccc(C(F)(F)F)c3)CC2)ccc1OC	-1	-3	6	70*	i
Cc1cccc(NC(=S)NC(=O)/C=C/c2ccco2)c1	37	1	-11	21	i
Cn1c(=O)c2cc3c(nc2n(C)c1=O)CC(c1ccccc1)CC3=O (centres undefined)	1	9	14	6	i
Cc1cccc(OCCSc2nc3ccccc3n2CCC(=O)O)c1	-2	·	-24	·	i
O=C(NCCCN1CCCC1=O)c1cccc(NS(=O)(=O)c2ccc(Br)cc2)c1	·	·	15	·	·
CCC(=O)c1c[nH]c(C(=O)NCc2cccnc2)c1	-2	-5	4	80*	i
C[C@@H]1CCCCO[C@H](CN(C)S(=O)(=O)c2ccccc2)[C@@H](C)CN([C@H](C)CO)C(=O)c2cc(NC(=O)Cc3ccccc3)ccc2O1	·	·	2	·	·
CCOC(=O)c1c(NC(=O)c2ccccc2)sc2c1CCc1ccccc1-2	8	-4	43*	18	i
O=c1n(Cc2ccccc2)c(O)c2n1Cc1ccccc1N=C2c1ccccc1	·	·	-1	·	·
NS(=O)(=O)c1ccc(N=Nc2c(O)c(C(=O)O)cc3ccccc23)cc1	8	-6	-3	-1	i
O=C(CSc1ccsc1[N+](=O)[O-])Nc1cc(F)ccc1F	94	50*	-7	83*	i
Cc1cc(C)c[n+](-c2[nH]c(=O)sc2/C=N/N=C(\[O-])c2cccnc2)c1	8	·	36*	·	i
CCOC(=O)C(=O)NNc1ccc(F)cc1	13	31*	-3	1	i
Cc1cc(C)c2c(N)c(C(=O)NCC3CCCCC3)sc2n1	0	-4	40*	-3	i
Cc1ccc(-n2sc3ccccc3c2=O)cc1	8	45*	16	41	i
COc1cccc(NC(=O)C(c2ccccc2)N2CCN(CC(=O)N3CCOCC3)CC2)c1 (centres undefined)	·	·	-24	·	·
Cc1cccc(C)c1NC(=O)CNC(=O)c1ccccc1	0	·	13	·	i
CC(C)[C@H](NC(=O)C1CCC(CNC(=O)[C@@H]2CCCN2C(=O)OC(C)(C)C)CC1)C(=O)O (some centres undefined)	-15	·	6	·	i
CCOC(=O)c1ccc(NC(=O)COc2ccc(S(=O)(=O)NC(C)C)cc2)cc1	-6	-5	-6	72*	i
O=C(c1ccc(NC(=O)C(c2ccccc2)c2ccccc2)cc1)c1ccc(C(=O)O)c(C(=O)O)c1	78*	·	13	·	+
O=C(N/N=C\C=C\c1ccc([N+](=O)[O-])o1)c1cccs1	100*	·	-19	·	+
Nc1nc(-c2ccccn2)nc(N)c1Cc1ccc(Cl)cc1Cl	70*	0	-8	-13	i
Cc1c(N=Cc2ccc(-c3ccc(Cl)cc3)o2)c(=O)n(-c2ccccc2)n1C	-11	-7	0	-8	i
c1ccc(-c2ccccc2-c2nc(-c3ccncc3)no2)cc1	-6	3	2	9	i
O=C(CSc1ncn(-c2ccccc2)n1)c1cccs1	-6	-2	38*	6	i
Cc1cc(Sc2ncnc(N)c2[N+](=O)[O-])ncn1	3	-1	46*	13	i
Cc1ccc(-n2c(-c3ccco3)n[nH]c2=S)cc1	-6	-1	-1	-2	i
Nc1nc(-c2ccc3c(c2)NC(=O)CO3)cs1	-7	3	12	78*	i
Cc1cc(NS(=O)(=O)c2ccc(NC(=O)c3cc4c(=O)n5ccccc5nc4s3)cc2)nc(C)n1	72	8	-4	-6	+
